Our source for the growth values is PubChem BioAssay (NCI).

About 83,000 compounds went through this panel and 20% of them were active in at least one assay; those are over-represented in the sample as a whole.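 For each line, cells grew in 96-well plates with the test compound present at a single concentration for 48 hours.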 Calls of active or inactive are those of the source. Rule for the calls: active = growth percent below 10; inactive = the rest.

The assay relates to MDA-MB-468 breast. The assay is described as follows: NCI-60 one-dose screen, 48 h (100 = growth as untreated, 0 = no growth, -100 = all killed). Particulars: 10 µM unless noted.
Regarding `O=C(c1ccc(O)cc1)c1ccc(O)cc1`, the growth is 110% (inactive).
As for `CN(c1cc2ncc(=O)[nH]c2cc1NC(N)=NCc1ccc(Cl)cc1)C1CCCCC1`, the growth is -80.8% (active).
Regarding `COc1ccc(-c2ccc(-c3ccc(C(=N)N)nc3)s2)cc1Cl`, the growth is -51.8% (active).
With `Cc1ccccc1C(=O)c1ccccc1C(=O)O`, the growth is 108% (inactive).
In the case of `Oc1c(I)cc(I)cc1CNCc1ccccn1` it was 29.3% (inactive).
Regarding `N#C/C(=C\c1ccc2c(c1)OCO2)n1nnc2ccccc21`, the growth is -1.9% (active).
In the case of `COc1cc(C(=O)O/N=C(\N)Cc2cccc3ccccc23)cc(OC)c1OC`, the growth is -72.1% (active).
Take `OCCn1cc(-c2nc(-c3c[nH]c4ncccc34)cs2)c2ccccc21`: the growth is 4.37% (active).
For the compound `Cc1csc(/N=C(N)/N=C(\N)c2cccnc2)n1`, the growth was 91.9% (inactive).
`COc1ccccc1/C=C/C(=O)Nc1ccc(F)cc1`: the growth is 105% (inactive).
Regarding `CCOC(=O)c1ccccc1NC(c1ccccc1)c1ccc2cccnc2c1O` (stereo not given), the growth is 8.19% (active).
For the compound `C=CCn1c(SCC(=O)Nc2ccc(C(=O)/C=C/c3ccc(Cl)cc3)cc2)nnc1-c1c[nH]c2ccccc12`, the growth is 62.2% (inactive).
For the compound `O=C(CN1CCN(c2cc3c(cc2F)c(=O)c(C(=O)N/N=C/c2ccccc2O)cn3C2CC2)CC1)N/N=C\c1ccccc1O`, the growth is -4.47% (active).
In the case of `CC1=C(C/C=C(\C)CCC[C@H](C)CCC[C@H](C)CCCC(C)C)C(=O)c2ccccc2C1=O`, the growth is 116% (inactive).
`CC(C)(C)n1nnnc1C(Nc1nccs1)c1cc2cccc3ccc4cccc1c4c32` (stereo not given): the growth was -35.2% (active).
Under `C#C[C@]1(O)CC[C@H]2[C@@H]3CC=C4c5sc(-c6ccccn6)nc5CC[C@]4(C)[C@H]3CC[C@@]21C` stands 89.2% (inactive); under `CCOC(=O)C1=C(C)NC(=S)NC1c1ccccc1` (stereo not given), 98.3% (inactive).
Consider `CN1CCN(Cc2ccc(NC(=O)c3cncc(C#Cc4c(N)ncc5cc(F)ccc45)c3)cc2C(F)(F)F)CC1`, for which the growth was 55.6% (inactive).
`CCOc1ccccc1NC(=O)CCl`: the growth was 79.4% (inactive).
`CC[N+](CC)=c1sc2c(s1)C(c1ccc(Cl)cc1)Oc1ccc(Cl)cc1-2` (stereo not given): the growth is -4.17% (active).
`CCOC(=O)CC1CSC(N/N=C/c2ccc(O)cc2)=N1` (stereo not given): the growth is 108% (inactive).
Consider `COc1ccc(Nc2ncc(Br)c(NCCCNC(=O)c3cccs3)n2)cc1`, for which the growth is 51.1% (inactive).
In the case of `Cc1[nH]c2ccccc2c1/C=N/Nc1ncnc2sc3c(c12)CCN(CC(=O)OC(C)(C)C)C3`, the growth is 47.5% (inactive).
Take `S=C1SCC(c2ccccc2)S1` (stereo not given): the growth is 99.6% (inactive).
For `COc1cc(NC2CCC(=O)N2c2ccc(Cl)cc2Cl)cc(OC)c1OC` (stereo not given), the growth was 110% (inactive).
Under `CCN(C(=O)Nc1cccc2ccccc12)c1ccccc1` stands 99.7% (inactive); under `CN(CCCCCl)P(=O)(OCc1ccc([N+](=O)[O-])o1)C(F)(F)c1ccc(CC(=O)NC[C@@H](O)/C=C\[C@@H](O)[C@H](CO)Cc2ccccc2)cc1` (stereo not given in full), 55% (inactive).
Under `CC(=O)n1c(/C(C#N)=C/c2ccc(N(C)C)cc2)cc2ccccc21` stands 14.2% (inactive); under `COc1ccc(-c2nn(-c3cccc(Cl)c3)cc2-c2c(C#N)c(=O)n3[nH]c(-c4ccccc4)nc3c2C#N)cc1`, 97.6% (inactive); under `C=C1C(=O)O[C@H]2[C@H]1CC/C(COC(=O)N1CCC[C@H]1C(=O)Nc1ccc(OC)c(C(N)=O)c1O)=C\CC[C@@]1(C)O[C@@H]21`, -4.47% (active).
Regarding `COc1cc(CNC(=O)/C=C/C=C/c2ccc3c(c2)OCO3)ccc1OCc1cn(-c2ccc(C)c(C)c2)nn1`, the growth was 65.2% (inactive).
Turning to `Cc1cc(=O)c2c(C)ccc(C)c2[nH]1`, the growth is 96.8% (inactive).
For `C=C1CC[C@@H]2[C@](C)(COC(C)=O)[C@H](OC(C)=O)CC[C@@]2(C)[C@@H]1CC(Nc1ccc(S(=O)(=O)Nc2nccc(C)n2)cc1)C1=CCOC1=O` (stereo not given in full), the growth was -45.8% (active).
In the case of `C=C1C(=O)O[C@H]2[C@H]1CC/C(COC(=O)/C=C\C(=O)O)=C\CC[C@@]1(C)O[C@@H]21` it was 110% (inactive); in that of `CCCCCc1ccc(S(=O)(=O)Nc2cccc(-c3csc(NC(=O)CN4CCN(C)CC4)n3)c2)cc1`, 89.5% (inactive); in that of `C=C(C)[C@@H]1CC[C@]2(C)[C@H](CC=C3[C@@H]4CC(C)(C)CC[C@]4(C=O)CC[C@]32C)[C@@]1(C)CCCN`, 51.3% (inactive).
As to `CC[C@H](CC[C@@H](C)[C@H]1CC[C@H]2[C@@H]3/C(=C/c4cccnc4)C(=O)C4=CC(=O)CC[C@]4(C)[C@H]3CC[C@]12C)C(C)C`, the growth was 97% (inactive).
Consider `COc1cc(-c2nc(N)n(CC(=O)Nc3ccc(/C(C)=N\O)cc3)n2)cc(OC)c1OC`, for which the growth is 104% (inactive).
Turning to `O=C1C(Cl)=C(NCCN2CCOCC2)C(=O)c2ncccc21`, the growth is -74.1% (active).
Turning to `CC(C)(C)c1ccc(OCCOC(=O)CBr)cc1`, the growth is 87.6% (inactive).
